These results are taken from PubChem BioAssay AID492992 (Johns Hopkins Ion Channel Center, 2010).

The inhibition is the percentage by which the read-out fell short of the control.

Molecules are shown by their SMILES. The campaign covered roughly 4,900 compounds. About 2,100 (43%) were called active.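 The calls were made as follows: active = thallium signal inhibited by more than 5 SD of the compound-free buffer control wells, on both duplicate plates; inactive = the rest.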 The set was probably picked from earlier hits. The list is a sample of the results.

This test deals with Potassium channel subfamily K member 9 (Homo sapiens) (UniProt Q9NPC2). Kind of test: blockers of human TASK-3 (KCNK9) channel – HEK293 cells, thallium flux, duplicate, confirmation (AID 492992).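 As to inhibition: 0% = assay buffer control wells without compound.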 Conditions: FluxOR thallium flux fluorescence, at 10 µM; active compounds read high.
Sequence of Potassium channel subfamily K member 9 (Homo sapiens) (Q9NPC2 whole entry, looked up): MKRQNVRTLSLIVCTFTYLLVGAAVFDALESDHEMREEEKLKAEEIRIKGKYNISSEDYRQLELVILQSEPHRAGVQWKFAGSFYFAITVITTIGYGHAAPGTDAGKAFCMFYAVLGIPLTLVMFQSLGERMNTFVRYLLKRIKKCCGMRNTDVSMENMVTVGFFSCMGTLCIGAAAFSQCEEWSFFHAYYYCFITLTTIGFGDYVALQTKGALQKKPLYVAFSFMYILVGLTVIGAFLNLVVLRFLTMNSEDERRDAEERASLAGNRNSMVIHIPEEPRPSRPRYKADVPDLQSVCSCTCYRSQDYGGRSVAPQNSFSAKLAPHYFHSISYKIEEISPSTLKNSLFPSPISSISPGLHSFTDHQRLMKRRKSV
Turning to `Cc1cc(C=O)c(C)n1-c1ccc(NC2CCCCC2)c([N+](=O)[O-])c1`, the inhibition was 63% (active).

Regarding `CCOc1ccc(C(C)C)cc1S(=O)(=O)n1nc(C)cc1C`, the inhibition is 33% (active).

Turning to `COc1ccc(-c2nc(CCNC(=O)c3ccc(Br)o3)cs2)cc1`, the inhibition is 28.5% (active).

Consider `Clc1cccc(-c2nc3nc4ccccc4nc3n2Cc2ccco2)c1`, for which the inhibition was 32% (active).

As to `Cc1cc(C)cc(NC(=O)CSCc2cnn(-c3ccccc3)c2-n2cccc2)c1`, the inhibition entry was “inactive”.

With `Cc1cc2ccccn2c1C(=O)c1cccc(S(=O)(=O)N2CCOCC2)c1`, the inhibition result was “inactive”.

As to `O=C1CC(NNc2ccccc2)C(=O)N1c1cccc(Cl)c1` (centres undefined), the inhibition entry is “inactive”.

For the compound `CC(C)N(C(=O)CSc1nc(COc2ccccc2)nc2ccccc12)C(C)C`, the inhibition was 76.5% (active).

Consider `CCOC(=O)C1=C(C)Nc2sc(C(=O)c3ccc(Br)cc3)c(N)c2C1c1ccc(C(=O)OC)cc1` (centres undefined), for which the inhibition is 31% (active).

Consider `CC(C)C(=O)Nc1cccc(NC(=S)NC(=O)C(c2ccccc2)c2ccccc2)c1`, for which the inhibition was 52% (active).

As to `C=CCN(N=Nc1cccc([N+](=O)[O-])c1)c1cccc([N+](=O)[O-])c1`, the inhibition is 57.5% (active).

As to `O=C(NCc1ccccc1)C1=C[C@@H](C2CCCCC2)C[C@@H](OCc2ccc(CO)cc2)O1`, the inhibition result is “inactive”.

For `CCOC(=O)C(C)Sc1nc2ccccc2c(=O)n1CC1CCCCC1` (centres undefined), the inhibition is 40.5% (active).

Consider `O=C(Nc1ccc(Br)c2cccnc12)c1ccc(Cn2cc([N+](=O)[O-])cn2)o1`, for which the inhibition result was “inactive”.

On to `CC1CCN(C(=S)c2ccc(-c3ccc(Cl)cc3Cl)o2)CC1`, for which the inhibition result is “inactive”.

Regarding `CCn1cnc2scc(-c3ccc(C)c(C)c3)c2c1=O`, the inhibition result was “inactive”.

`CCOc1ccc2[nH]c(=O)c(CN(Cc3nnnn3CCc3ccccc3)CC3CCCO3)cc2c1` (centres undefined): the inhibition is 32% (active).

For `O=C1c2ccccc2S(=O)(=O)N1CC(O)Cn1c2ccccc2c2ccccc21` (centres undefined), the inhibition is 28% (active).

For `Cc1cccc(NC(=O)c2sc3nc4c(c(-c5ccco5)c3c2N)CCC4)c1`, the inhibition was 58.5% (active).

With `CCCCN(Cc1ccccc1)C(=O)C1CCN(Cc2sccc2C)CC1`, the inhibition result was “inactive”.

On to `Clc1ccc(CSc2nnc(/C=C/c3ccccc3)o2)c(Cl)c1`, for which the inhibition entry is “inactive”.

For `O=C1/C(=C/c2ccc3c(c2)OCO3)CCC/C1=C\c1ccc2c(c1)OCO2`, the inhibition entry was “inactive”.

For the compound `O=C(NNc1ccccc1Cl)C(O)(c1cccc(C(F)(F)F)c1)c1cccc(C(F)(F)F)c1`, the inhibition was 44% (active).

For the compound `O=C(Nc1ccc(S(=O)(=O)N2CCCCC2)cc1)C1CCN(C(=O)c2ccc(F)cc2)CC1`, the inhibition entry is “inactive”.

Take `CCC(c1nnnn1Cc1ccco1)N(CCc1ccccc1)Cc1cc2cccc(C)c2[nH]c1=O` (centres undefined): the inhibition is 47% (active).

For `COc1cc(C(CCN2CCN(c3ccccc3)CC2)c2c(OC)cc(OC)c3ccc(=O)oc23)cc(OC)c1OC` (centres undefined), the inhibition result is “inactive”.

Regarding `COc1ccc(C2CC(c3cccs3)=Nc3ccccc3S2)cc1OC` (centres undefined), the inhibition was 40.5% (active).

For `COc1ccc(C2CC(c3cccs3)=NN2c2ccccc2)cc1` (centres undefined), the inhibition is 50% (active).

For `COC(C(=O)Nc1ccc(S(=O)(=O)Nc2ccc(C)c(C)c2)cc1)c1ccccc1` (centres undefined), the inhibition entry was “inactive”.

Take `CC1=CC(C)(C)N(C(=O)CSc2nnc(-c3ccccc3)o2)c2ccc(C)cc21`: the inhibition result was “inactive”.

With `CSc1cccc(NC(=S)N(C(C)C)C(C)c2ccccn2)c1` (centres undefined), the inhibition is 66.5% (active).

Take `Oc1ccc(/C=N/Nc2nc(-c3ccccc3F)nc3ccccc23)c(O)c1`: the inhibition entry was “inactive”.

In the case of `O=C(CNCCC1=CCCCC1)Nc1ccccc1N1CCCCCC1`, the inhibition is 51.5% (active).

In the case of `CCCCNC(=S)N/N=C1\CCCCc2ccccc21`, the inhibition entry is “inactive”.

In the case of `COC(=O)C1=C(Nc2ccc(C)cc2)C=C(C)C(C(=O)OC)C1c1ccc(F)cc1` (centres undefined), the inhibition was 36% (active).

For `C/C(=N\NC(=S)Nc1ccc(C)cc1)c1cc2ccccc2o1`, the inhibition entry was “inactive”.

With `O=C(COC(=O)/C(=C/c1cccs1)c1cccs1)NCc1ccccc1Cl`, the inhibition was 29% (active).

For the compound `Cc1ccccc1CSCCNC(=O)c1ccc(N(C)S(=O)(=O)c2ccccc2)cc1`, the inhibition entry is “inactive”.

For `COc1ccccc1/C=C/C=N/n1c(-c2ccc(Cl)cc2Cl)n[nH]c1=S`, the inhibition entry was “inactive”.

For `CCOC(=O)c1c(NC(=O)CCCN2CCOCC2)sc2c1CC(C)(C)OC2`, the inhibition entry is “inactive”.

In the case of `COc1ccc2c(c1)C(c1cccs1)=NNC(c1cccnc1)=N2`, the inhibition is 43% (active).

Take `CCCCCC(O)c1cccc(OCc2ccc3ccccc3n2)c1` (centres undefined): the inhibition was 74.5% (active).

Regarding `Cc1cccc(N(C)C(=O)CN2C(=O)COc3ccc(S(=O)(=O)N4CCCCCC4)cc32)c1`, the inhibition result is “inactive”.

Turning to `Fc1cccc(Cl)c1CSc1ccc(-c2ccco2)nn1`, the inhibition was 67% (active).

On to `CCOC(=O)[C@@H]1[C@H]2COc3ccc(Br)cc3[C@H]2N2C(=O)N(c3ccc(Cl)cc3)C(=O)[C@@]12C`, for which the inhibition is 56.5% (active).

As for `COc1cccc(OC)c1C(=O)Nc1sc2c(c1C(N)=O)CCCC2`, the inhibition is 33% (active).

As for `c1ccc(C(c2ccccc2)N2CCN(Cc3nnnn3C3CCCCC3)CC2)cc1`, the inhibition is 34.5% (active).

Take `COc1ccc(C2Nc3ccccc3C(=O)N2Cc2ccccc2)cc1Cn1nnc2ccccc21` (centres undefined): the inhibition result was “inactive”.

With `CC1=C/C(=N\OS(=O)(=O)c2ccccc2)C=CC1=O`, the inhibition entry was “inactive”.

On to `Cc1ccccc1CSc1nnc(CCCCCNC(=O)OC(C)(C)C)o1`, for which the inhibition entry is “inactive”.

For the compound `COc1cc(C2CC(=O)N3CN(Cc4ccccc4)CSC3=C2C#N)ccc1OCc1ccccc1` (centres undefined), the inhibition result is “inactive”.

Turning to `C=CCOc1ccc(/C=N/NC(=O)C(C)Sc2ccccn2)cc1OCC` (centres undefined), the inhibition is 46.5% (active).

For the compound `Cn1nc(-c2ccccc2)c(CSc2cccc(Cl)c2)c1Cl`, the inhibition is 34.5% (active).

Take `Cc1ccc(OCc2cc(C(=O)N(C)CCc3ccccc3)no2)cc1C`: the inhibition result was “inactive”.

In the case of `O=C(CSCc1ccc(Cl)cc1)N1CCN(Cc2ccc3c(c2)OCO3)CC1`, the inhibition result is “inactive”.

Regarding `COCCNc1cc(-c2ccccc2)nc2cc(-c3cccc(F)c3)nn12`, the inhibition was 53.5% (active).

Consider `Cc1cccc(NC(=O)N(Cc2cc3cc(C)cc(C)c3[nH]c2=O)CC2COCCO2)c1` (centres undefined), for which the inhibition result was “inactive”.

In the case of `CC1(C)CC(N2CCN(C(c3ccccc3)c3ccccc3)CC2)=CC(=[N+]2CCCCC2)C1`, the inhibition was 68% (active).

`CC(C)(C)NC(=O)NC(=O)CN1CCC(Cc2ccccc2)CC1`: the inhibition result is “inactive”.

For the compound `COc1ccc(C(=O)NN2C(=O)C3C(c4ccccc4)C=CC(c4ccccc4)C3C2=O)cc1` (centres undefined), the inhibition result was “inactive”.

As for `Cc1cccc(NC(=O)CN2CCCN(S(=O)(=O)c3ccc(Br)s3)CC2)c1`, the inhibition entry is “inactive”.

As to `CC(C)(C)C1CCC(C(=O)NCC(c2cccs2)N2CCOCC2)CC1` (centres undefined), the inhibition entry was “inactive”.

With `O=C(COc1ccc(Cl)cc1Cl)N/N=C/c1ccccn1`, the inhibition is 47% (active).

Consider `O=C(Oc1ccc(Br)cc1C(=S)N1CCOCC1)c1cccc([N+](=O)[O-])c1`, for which the inhibition was 50% (active).

As for `COc1ccc(-c2oc(/N=C/N3CCCC3)c(C#N)c2-c2ccc(OC)cc2)cc1`, the inhibition result was “inactive”.

As for `CCCC1=Nc2cc(C(=O)NCc3ccco3)ccc2Sc2ccccc21`, the inhibition is 31.5% (active).

Take `CCN(CC)C(=O)CC1(c2ccccc2OC)CCOC(C(C)C)C1` (centres undefined): the inhibition is 36.5% (active).

Turning to `CCOC(=O)C(C)n1cnc2scc(-c3ccc(C)c(C)c3)c2c1=O` (centres undefined), the inhibition entry was “inactive”.

As to `COc1cccc2sc(NNC(=O)c3nc4ccccc4s3)nc12`, the inhibition entry is “inactive”.

Take `CCOC(=O)N/N=C/c1cn(Cc2ccccc2Cl)c2ccccc12`: the inhibition entry was “inactive”.

As to `CCN(C(=O)COc1ccc(C(=O)c2ccccc2)cc1)c1ccccc1`, the inhibition was 40% (active).

With `CCOC(=O)c1cc2sccc2n1Cc1ccc(C#N)cc1`, the inhibition is 65% (active).

Regarding `Fc1ccc(Cn2nnnc2C(c2cccs2)N2CCCCCC2)cc1` (centres undefined), the inhibition was 49% (active).

As for `C=CCc1cc(S(=O)(=O)c2ccc(O)c(CC=C)c2)ccc1O`, the inhibition was 69% (active).

With `CCCCOC(=O)CCCc1ccc([N+](=O)[O-])cc1[N+](=O)[O-]`, the inhibition result is “inactive”.

For `CCOc1cccc(OCCCOc2cccc3cccnc23)c1`, the inhibition result was “inactive”.

As to `Cc1ccc(NC(=O)c2cc([N+](=O)[O-])ccc2Cl)c(O)c1`, the inhibition was 58.5% (active).

`CCOC(=O)C1(CCOc2ccccc2)CCN(Cc2cc(OC)c(O)cc2Cl)CC1`: the inhibition entry was “inactive”.

As for `Cc1onc(-c2ccc(Cl)cc2)c1-c1ccnn1S(=O)(=O)c1ccc(Cl)cc1`, the inhibition entry is “inactive”.

In the case of `COc1ccc(-c2noc(CSc3ccc(C)cc3)n2)cc1`, the inhibition entry was “inactive”.

Regarding `Cc1ccc(C(=O)c2c(NC(=O)c3ccccc3)sc(C)c2C)cc1`, the inhibition result is “inactive”.

Regarding `Cc1ccc(SCC(=O)c2cc(C)c(OC(=S)N(C)C)c(C)c2)cc1`, the inhibition entry is “inactive”.

Take `O=C1/C(=C/c2ccc(F)cc2)SC(=S)N1NS(=O)(=O)c1ccccc1`: the inhibition entry was “inactive”.

For `COc1ccc(OC)c(C(=O)c2coc3ccc(OC)cc23)c1`, the inhibition was 47% (active).

With `Cc1cc(OC(C)C(=O)Nc2ccc(S(=O)(=O)Nc3onc(C)c3C)cc2)cc(C)c1Cl` (centres undefined), the inhibition entry was “inactive”.

`O=C(Nc1cc(Cl)cc(Cl)c1)C(NCCCO)c1ccccc1` (centres undefined): the inhibition result was “inactive”.

On to `CCCCN(CC)C(=O)C1CCCN(S(=O)(=O)c2cccc3nsnc23)C1` (centres undefined), for which the inhibition entry is “inactive”.

As to `CCC/C=C(\CCC)C(NC(=O)Cc1ccccc1)c1ccc(C(=O)OC)cc1` (centres undefined), the inhibition is 67% (active).

As for `Cc1cc(Cl)ccc1C(=O)C1CCCN(C(=O)CCN2CCCO2)C1` (centres undefined), the inhibition entry was “inactive”.

Take `COc1cccc2cc(C(C)N(CCCN3CCOCC3)C(=O)Nc3ccc(Cl)cc3)oc12` (centres undefined): the inhibition is 42.5% (active).

Consider `CCCCC(=O)Nc1ccccc1N1CCN(c2ccc(F)cc2)CC1`, for which the inhibition is 69% (active).

As to `COc1cccc(C(=O)NCCSc2ccc(Br)cc2)c1`, the inhibition entry was “inactive”.

On to `CC(C)CC(COCc1ccc(Cl)cc1)N1CCN(C(=O)c2ccc(C(F)(F)F)cc2)CCC1=O` (centres undefined), for which the inhibition is 39.5% (active).

On to `O=[N+]([O-])c1ccc(N2CCN(CC(O)COc3ccccc3)CC2)cc1` (centres undefined), for which the inhibition result is “inactive”.

Turning to `CCCSc1nc(NCc2ccco2)c2c3c(sc2n1)COC(C)(CC)C3` (centres undefined), the inhibition is 40% (active).

On to `O=S(=O)(c1ccc(F)cc1)N1CCN(Cc2ccccc2C(F)(F)F)CC1`, for which the inhibition entry was “inactive”.

Regarding `COc1ccc(OC)c(-c2csc(-c3cccs3)n2)c1`, the inhibition result was “inactive”.

In the case of `Cc1ccc(C(=O)/C=C/c2c(C)nn(-c3ccccc3)c2Cl)cc1`, the inhibition entry was “inactive”.

In the case of `COc1cccc(NC(=S)N(CCc2c(C)[nH]c3ccccc23)Cc2ccco2)c1`, the inhibition is 59% (active).
